# Screens deposited in PubChem by National Center for Advancing Translational Sciences (NCATS).
# ELG1 DNA repair = blocks ELG1-dependent DNA repair in HEK293T cells | 330,000 compounds, 2.3% hits | Potency, µM (doses to about 46.1 µM), without a hit: at the top dose activity change, negative = inhibition, actives largely listed as inhibitors | HEK293T ELG1-luciferase reporter, luminescence, 16 h; DNA damage induced by 5-fluorouridine; further: on the % scale 0 is the no-effect control and ±100 the full control effect; nearly all actives have a fitted effect of over 55% in size
#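 Overnight (16 hr) co-exposure of 2,000 cells/well to 5-fluorouridine and compound at 37 °C preceded detection. Luciferase was quantified via ONE-Glo luminescence; loss of signal denotes inhibition.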
# Rab9 prom act = Rab9 promoter activation. Potency, µM (highest dose often 9.22 µM), for inactives: at the top dose activation, negative = inhibition, hits mostly activators. 320,000 compounds, 2.8% hits. Huh7 Rab9 promoter-luciferase reporter, luminescence, 24 h; further: % of control where 0% means no effect; nearly all actives have a fitted effect of over 60% in size
#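 Using Huh7 cells stably transfected with Rab9 promoter–luciferase, compounds were incubated 24 h at 37 °C, 5% CO2; luciferase luminescence was read 10 min after reagent addition.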
# FLuc counter = inhibits or activates purified firefly luciferase, miR-21 counter-screen; P08659; purified FLuc, Km substrates, luminescence inhibition; Potency, µM (top dose mostly 57.5 µM), inactives show at the highest dose activity change, negative = inhibition, hits mostly inhibitors; 360,000 compounds, 6.9% hits; AID 588342;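 further: plate controls were vehicle for no effect and reference inhibitor for full effect; nearly all actives have a fitted effect of over 55% in size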
# Target sequence (P08659 whole entry, looked up): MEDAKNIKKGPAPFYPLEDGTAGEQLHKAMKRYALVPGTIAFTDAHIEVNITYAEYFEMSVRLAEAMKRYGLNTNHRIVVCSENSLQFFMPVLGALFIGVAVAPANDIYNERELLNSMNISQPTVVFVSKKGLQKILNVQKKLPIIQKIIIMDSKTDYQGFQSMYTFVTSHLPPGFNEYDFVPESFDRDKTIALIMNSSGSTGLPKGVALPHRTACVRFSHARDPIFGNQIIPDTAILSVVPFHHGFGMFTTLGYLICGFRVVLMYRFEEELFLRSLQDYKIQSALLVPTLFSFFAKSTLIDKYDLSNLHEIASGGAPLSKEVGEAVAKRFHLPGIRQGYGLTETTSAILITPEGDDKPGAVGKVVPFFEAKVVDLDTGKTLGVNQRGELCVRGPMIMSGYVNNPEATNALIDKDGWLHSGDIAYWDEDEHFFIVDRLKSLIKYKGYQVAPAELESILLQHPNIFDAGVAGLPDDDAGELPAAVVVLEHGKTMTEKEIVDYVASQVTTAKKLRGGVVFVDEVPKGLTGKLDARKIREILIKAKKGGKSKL
#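 Purified P. pyralis luciferase, 10 nM final, with Km-level 10 uM D-luciferin and 10 uM ATP in 50 mM Tris acetate pH 7.5, 10 mM Mg acetate, 0.01% Tween-20, 0.05% BSA; 6-point qHTS titration about 60 µM downward; luminescence read.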
# ELG1 genotoxic = inducers of genotoxicity in HEK293T ELG1-luciferase cells. HEK293T ELG1-luciferase reporter, luminescence, 16 h. Potency, µM (doses to about 46 µM), for inactives: at the highest dose activity change, positive = activation, actives largely listed as activators. 330,000 compounds, 1.3% hits. AID 504466; further: % of control where 0% means no effect; nearly all actives have a fitted effect of over 60% in size
#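 Genotoxicity was scored as increased ELG1-luciferase reporter signal, measured by ONE-Glo luminescence (30 min, room temperature). Compound or vehicle exposure of the HEK293T reporter cells lasted 16 hr at 37°C.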
# NPC1 promoter act = activates the NPC1 promoter; AID 485313; Potency, µM (highest dose often 9.22 µM), for inactives: at the highest dose activation, most hits filed as activators; 320,000 compounds, 2.4% hits; Huh7 NPC1 promoter luciferase reporter, 24 h; further: % of control where 0% means no effect; nearly all actives have a fitted effect of over 60% in size
#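 Cells: Huh7 expressing luciferase under the NPC1 promoter, 1500/well. Seeded 2 h, compound added, incubated 24 h at 37 °C. Luciferase reagent, 10 min ambient, then luminescence.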
# SMN2 splice up = increases expression of the SMN2 splice variant; HEK293 SMN2-luciferase splicing reporter, luminescence, 30-36 h; Potency, µM (highest dose often 46.1 µM), inactives show top-dose activity change, positive = activation, most hits filed as activators; 210,000 compounds, 2.8% hits; AID 1458; further: % of control where 0% means no effect; nearly all actives have a fitted effect of over 55% in size
#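 HEK293 cells carry an SMN2 minigene-luciferase reporter in which exon 7 inclusion puts luciferase in frame. Cells were seeded at 2000 cells/well, attached for 10-12 hours, then exposed to compounds for 30-36 hours at 37C before ONE-Glo luminescence.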
# * hit, by the source's call; ? = inconclusive; . = no result shown; ! = not active in a repeat. Only some compounds are listed: those with a hit (about 9.3% of all), similar ones and a draw of the others. The call rests on the fitted dose curve; in most records, active means well fitted curve in the direction sought with a large enough effect; inconclusive means small, poorly fitted or top-dose-only effect, or another doubt; inactive means no such curve, though single readings can be large; an effect the other way counts as inactive or inconclusive. Potency means the concentration at half of the fitted maximal effect.
SMILES,ELG1 DNA repair,Rab9 prom act,FLuc counter,ELG1 genotoxic,NPC1 promoter act,SMN2 splice up
CC(=O)Nc1ccc(C2C(=O)c3ccccc3C2=O)cc1,?,?,2.1µM*,23µM*,?,.
Cc1cccc(-n2ncc3c(N4CCC5(CC4)OCCO5)ncnc32)c1,?,2.5µM*,6.7µM*,?,2.8µM*,.
Cc1ccc(N=Nc2c(N)nn(-c3ccccc3)c2N)cc1,?,?,6µM*,?,?,10µM*
O=C(Nc1ccccc1)Nc1cccc(-c2nnco2)c1,21%,17%,15µM*,-3%,3%,.
Cc1c(/C=N/NC(=O)c2ccc(O)cc2)c2ccccn2c1C(=O)c1ccc(F)cc1,?,6%,?,-8%,5%,-35%
CC1(C)C=C(c2ccc(C(=O)O)s2)CC(C)(C)N1,1%,-2%,-1%,1%,1%,0%
CC1CCc2nc(NC(=O)CSc3nc4ccccc4o3)sc2C1 (centres undefined),?,?,6.7µM*,6.5µM*,?,-81%
COc1ccc(NC(=O)C(Cl)=C(Cl)Cl)cn1,1%,-41%,-2%,-2%,-32%,-5%
CC(=O)Nc1cccc(OCC(=O)NCCC2=CCCCC2)c1,?,?,-19%,13%,18%,7%
Cc1ccc(S(=O)(=O)Oc2ccc(/C=N/NC(=O)c3nn(C)cc3Cl)cc2)cc1,?,0%,-13%,5%,4%,-6%
COc1ccc(Cl)cc1NC(=O)CN(C)C(=O)CCCNC(=O)c1ccc(Cl)cc1,21%,-4%,13µM*,1%,-1%,.
COc1cc(/C=C2/C(=O)NN(c3ccc(Cl)c(Cl)c3)C2=O)cc([N+](=O)[O-])c1O,8%,-2%,?,0%,-3%,.
O=C(c1ccc2c(c1)N(Cc1ccccc1F)C(=O)c1ccccc1S2(=O)=O)N1CCc2ccccc21,.,.,1%,.,.,13%
O=C(NCC1CC1)c1ccc2c3n(nc2c1)-c1ccccc1CO3,?,?,0.48µM*,?,0.35µM*,.
Cc1ccc(-c2nc3cccnc3s2)cc1NC(=O)C(C)C,.,.,11µM*,.,.,.
COc1ccc(C2NC(=O)NC(C)=C2C(=O)OCc2ccc3c(c2)OCO3)cc1OC (centres undefined),10µM*,-1%,-28%,9%,-5%,-15%
CC(C)(C)CC(=O)Nc1cccc(-c2cn3cccnc3n2)c1,?,2.5µM*,11µM*,?,?,11µM*
c1ccc(SCc2nc3ccccc3s2)nc1,?,1.3µM*,4.8µM*,?,3.5µM*,.
CCOC(=O)c1cc(-c2cc3ccccc3o2)n[nH]1,15%,0%,19µM*,1%,10%,18%
COc1cccc(/C=N/n2c(=O)[nH]c3ccccc32)c1OC,?,29%,9.5µM*,15%,19%,?
COc1ccc2[nH]c(C(=O)Nc3ccc(C)c(F)c3)cc2c1,?,?,?,-6%,?,.
O=c1oc2ccccc2cc1-c1nc2ccccc2o1,?,2.8µM*,3µM*,?,3.5µM*,?
COc1ccc(Cl)cc1S(=O)(=O)N1CCC(C(=O)NC2CC2)CC1,1%,0%,2%,-1%,0%,.
S=c1[nH]c2cc(Cl)c3cccnc3c2o1,-6%,1%,?,-1%,0%,.
COC(=O)c1c(N)sc(C(C)=O)c1C,?,3%,-2%,5%,4%,18%
SMILES,ELG1 DNA repair,Rab9 prom act,FLuc counter,ELG1 genotoxic,NPC1 promoter act,SMN2 splice up
Cc1c(C)c2ccc(OCC(=O)NCCCn3ccnc3)cc2oc1=O,?,-2%,-2%,8%,0%,.
Cc1cccc(C(=O)NC2CC3CCCC(C2)N3S(=O)(=O)c2ccccc2)c1 (centres undefined),23µM*,2%,4%,-25%,2%,-39%
Cc1cc(NC(=O)CCl)n(-c2nc3ccccc3s2)n1,-5%,-1%,-6%,8%,-7%,-21%
Cc1c(C(=O)OCC(=O)c2c(N)n(CC(C)C)c(=O)n(C)c2=O)oc2ccccc12,10µM*,-8%,1%,-2%,-10%,-89%
O=C(Nc1nnc(C2=COCCO2)o1)c1ccc(S(=O)(=O)N2CCCCC2)cc1,?,-1%,?,-8%,-5%,-10%
O=C(C[C@H]1C/C=C\C[C@H](Cc2ccc(F)cc2)C(=O)O[C@@H](c2ccccc2)CNC1=O)N[C@H](CO)Cc1ccccc1,?,.,.,0%,.,.
CC(C)CC(=O)Nc1ccc(-c2nc3ccccc3c(=O)[nH]2)cc1,?,0.89µM*,2.4µM*,6.5µM*,1.1µM*,3.2µM*
C/C(=N/NC(=O)c1cnccn1)c1cccs1,?,?,15µM*,?,2µM*,8.9µM*
COc1ccc(C(CNC(=O)c2cccc3cccnc23)N(C)C)cc1 (centres undefined),19%,-10%,1%,2%,-3%,.
COc1ccc(/C=C(/C(=O)Nc2ccccc2C(=O)N2CCCC2)c2ccccc2)cc1,23µM*,-3%,0%,-11%,-1%,-15%
O=C(Nc1ncc(Cc2ccc(SC(F)F)cc2)s1)c1ccccc1,?,5%,13µM*,12%,-3%,-1%
CC(=O)N(c1ccccc1C)S(=O)(=O)c1ccc(Cl)cc1,-19%,23%,1%,-6%,-3%,9%
COc1ccc(NC(=O)c2oc3ccccc3c2NC(=O)c2ccc3c(c2)OCO3)cc1,9.2µM*,16%,9.5µM*,1%,12%,23%
Cc1ccc(C2=NN(C(=O)CN3C(=O)c4ccccc4S3(=O)=O)C(c3ccco3)C2)cc1 (centres undefined),-5%,-6%,0%,-3%,-7%,18%
O=C(NN=C1CCCCCC1)c1cc(-c2ccccc2)nc2ccccc12,5%,-4%,17µM*,2%,-9%,13%
O=C(O)c1ccc(N/N=C/c2cc3cc4c(cc3nc2Cl)OCCO4)cc1,?,0.1µM*,0.024µM*,1.2µM*,0.28µM*,.
COc1ccc(Nc2nnc(SCC(=O)Nc3ccc4[nH]c(=O)[nH]c4c3)s2)cc1,6%,11%,2.4µM*,6%,3%,.
COc1ccc2c(C)c(CC(=O)NCCc3ccc(Cl)cc3)c(=O)oc2c1C,.,.,2%,.,.,17%
